# Sampled rows, rich in hits. Any-hit rate of the full collection: about 1.8%.
# RN4220 kill: growth inhibition of S. aureus RN4220, primary screen, OD600. 16 h. inhibition, % (test concentration not listed). 0.33% of 330,000 active. AID 1259311, 2017; in the data active = inhibition above about 85%
# VHR inh abs: VHR1 phosphatase inhibitors, primary screen, biochemical, absorbance, uHTS. recombinant VHR phosphatase, pNPP absorbance. 0.52% of 290,000 active. Dual specificity protein phosphatase 3 (Homo sapiens), P51452. inhibition, % at 13.3 µM. AID 1654, 2009; in the data active = inhibition above about 50%
# Target sequence (P51452 whole entry, looked up): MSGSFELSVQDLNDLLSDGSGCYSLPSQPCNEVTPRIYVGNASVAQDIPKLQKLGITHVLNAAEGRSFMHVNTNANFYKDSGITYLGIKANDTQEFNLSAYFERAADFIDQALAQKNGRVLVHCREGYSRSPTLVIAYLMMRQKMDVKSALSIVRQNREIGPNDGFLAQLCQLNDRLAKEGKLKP
# ugtP null kill: growth inhibition of ugtP-null S. aureus, primary screen, RN4220 ugtP deletion, OD600; 16 h; 0.54% of 330,000 active; growth inhibition, % (test concentration not listed); AID 1259309, 2017; in the data active = growth inhibition above about 68%
# PrPC TRFRET: inhibitors of human cell surface prion protein PrPC, primary screen, cell-based, TR-FRET; TR-FRET read-out; Major prion protein (Homo sapiens), P04156; inhibition, % at 13.8 µM; 0.43% of 370,000 active; in the data active = inhibition above about 24%
# PfHsp40 yeast: rescue of yeast from PfHsp40 toxicity, primary screen, S. cerevisiae, ATP luminescence | S. cerevisiae expressing PfHsp40, growth rescue | growth rescue, % at 12.5 µM | 0.68% of 340,000 active | AID 504582, 2011; in the data active = growth rescue above about 28%, passing the limit was not always enough; inconclusive = no clear call, values can overlap the other calls;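 note: yeast W303a lacking pdr1 and pdr3 grown in galactose medium; growth measured after three days at 30 °C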
# Hits are given with their value; 0 = inactive; ? = inconclusive; - = not tested or not shown; ! = not active in a repeat.
SMILES,RN4220 kill,VHR inh abs,ugtP null kill,PrPC TRFRET,PfHsp40 yeast
O=C(CNc1cccc2ccccc12)N/N=C/c1ccc([N+](=O)[O-])o1,-,0,-,0,0
CCSc1nsc(NC(=O)Nc2cccc(F)c2)n1,-,0,-,40,0
CNC(=O)Nc1cccc(-c2cc(-c3c(Cl)cccc3Cl)no2)c1,0,0,0,0,0
O=c1c(Cc2ccc(Cl)cc2)c(O)ccn1Cc1cccs1,0,50.3,0,0,0
Cn1c(-c2c(N)n(CCc3ccccc3)c3nc4ccccc4nc23)nc2ccccc21,0,0,0,-,0
O=C(NC(c1ccccc1)c1cc(Cl)c2cccnc2c1O)c1cccnc1 (centres undefined),-,0,-,0,-
CCOC(=O)C(NC(=O)Nc1ccc(F)cc1F)(Oc1ccc(F)cc1)C(F)(F)F (centres undefined),85,0,0,0,0
O=C(NC(NC(=S)Nc1ccc(Cl)cc1Cl)C(Cl)(Cl)Cl)c1cccc([N+](=O)[O-])c1 (centres undefined),87,0,0,0,0
Cc1cccc2c(SCC(N)=O)nc(-c3ccccc3)nc12,0,0,0,0,0
O=C(Nc1nc(-c2cccs2)c(C(=O)C(F)(F)F)s1)c1ccccc1,88.2,0,0,0,0
COc1cccc(-c2noc(CCC(=O)NCCc3ccccc3)n2)c1,0,58.2,0,0,0
CON/C=C(\C=Nc1ccc(F)cc1)c1ncc(C(F)(F)F)cc1Cl,0,0,92,0,0
COc1c(C(CC(C)C)OC(C)=O)ccc2c1C(=O)OCc1cc(C)cc(O)c1O2 (centres undefined),0,0,0,0,161
COC(=O)C1=C(c2ccc(F)cc2OCc2ccccc2)CC2CCC1N2C(=O)N1CCOCC1 (centres undefined),0,-,0,-,-
C/C(=N\NC(=O)c1ccccc1O)c1c(O)n(C2CCCCC2)c(=O)[nH]c1=O,0,0,0,0,79.3
CC(=O)Nc1ccc(SCC(Cc2ccccc2)N2CCC(C(C)(C)C)CCC2=O)cc1 (centres undefined),0,-,0,-,-
C#CCOCCOCCOCCNc1nc(N2CCN(C(=O)C(CCC(=O)O)n3cc(C(N)CC(C)C)nn3)CC2)nc(N2CCN(C(=O)C(C(C)CC)n3cc(C(N)CC(C)C)nn3)CC2)n1 (centres undefined),0,-,0,-,-
CN(C)c1nc2sc3c(c2c(=O)n1C)CC(C)(C)OC3,0,60,0,0,0
COC(=O)c1nc(N)sc1C(C)C,0,53,0,0,0
Cc1cc(C=C2C(=N)N3N=C(C(C)C)SC3=NC2=O)c(C)n1-c1ccccc1,0,-,0,-,-
O=c1ccc(-c2n[nH]c(=S)n2-c2ccc(F)c(Cl)c2)n[nH]1,0,0,0,0,52
CCc1ccccc1NS(=O)(=O)c1ccc(SC)cc1,95,0,89,0,0
C=C1CCC2C(OC(=O)[C@]2(O)CO)C2C(=C)C(O)CC12 (some centres undefined),0,-,0,-,-
COC(=O)C1=C(C)OC(N)=C(C#N)C1c1c(C)nn(-c2ccccc2)c1Cl (centres undefined),0,0,0,0,0
C=CC[n+]1ccc(/C=C2\C=Cc3cc(C)ccc3N2CC)c2ccccc21,92.2,0,93.0,-,0
SMILES,RN4220 kill,VHR inh abs,ugtP null kill,PrPC TRFRET,PfHsp40 yeast
Cc1ccnc(NC(=O)COC(=O)C23CC4CC(CC(C4)C2)C3)n1,0,0,0,0,0
COc1ccc(OC)c(C=NN2CCN(c3ccc(Cl)cc3)CC2)c1,0,-,0,-,-
COc1cc(/C=C/[N+](=O)[O-])ccc1OC(=O)c1cc2ccccc2oc1=O,0,0,0,0,118
N#CC(=Cc1ccc(N2CCOCC2)o1)C(=O)NCCc1ccccc1,0,-,0,-,-
COc1ccc(CNc2ncnc3sccc23)cc1OC,0,0,0,0,0
CN1CCN(C2CCN(c3ccc(Nc4nnc(Cl)c(Nc5ccccc5S(C)(=O)=O)n4)c(OC(CF)CF)c3)CC2)CC1,0,-,0,0,329
CC1CCCCN1CCCNC(=O)c1ccc(N2CCCC2=O)cc1 (centres undefined),0,0,0,0,0
COc1ccc(-n2c(=O)c3ccccc3n(CC(=O)c3ccccc3)c2=O)cc1OC,0,0,0,0,0
CCN1/C(=C/C=C/C=C/C=C/c2sc3ccccc3[n+]2CC)Sc2ccccc21,91.6,0,98.1,0,0
N/C(Cc1ccc([N+](=O)[O-])cc1)=N\OC(=O)c1ccccc1F,-,56.6,-,0,0
O=S(=O)(c1ccc(F)cc1)N1CN(Cc2ccco2)c2nc3ccccc3nc21,0,51.6,0,0,0
COc1ccc(-c2csc(NC(=O)c3ccccc3Br)c2C(=O)O)cc1,0,0,0,0,58
O=C(/C=C/c1ccccc1)Nc1scc(-c2ccccc2)c1C(=O)O,0,0,0,0,51
CCOC(=O)C1C2COc3ccccc3C2N2C(=O)N(c3ccc(F)cc3)C(=O)[C@@]12C (some centres undefined),0,-,0,-,-
CCCCn1c(=O)c(C(=O)Nc2ccccc2S(N)(=O)=O)c(O)c2ccccc21,92.7,0,0,0,0
CN(C)c1ccc(C=NN(Cc2ccccc2)c2ccccc2)cc1,0,-,0,-,-
O=C(CN1C(=O)C2C3C=CC(C4CC34)C2C1=O)Nc1cccc2ncccc12 (centres undefined),0,53.0,0,0,0
CC1CCCN(CCCNC(=O)c2ccc(CS(=O)(=O)c3c(Cl)cccc3Cl)o2)C1 (centres undefined),0,56.3,0,0,0
CCCC(=NNC(=O)c1nnn(-c2nonc2N)c1CN1CCCCC1)c1ccccc1,0,-,0,-,-
C=CCCC(Cc1ccc(F)cc1)C(=O)OCC(C)NC(=O)C(CC=C)CC(=O)NC(CO)Cc1ccccc1 (centres undefined),0,-,0,-,-
CC(=O)c1sc2nc(-c3cccs3)ccc2c1N,0,0,0,0,0
CCOC(=O)C1SC2(C(F)F)CC1(O)c1c(c(OC)c3occc3c1OC)O2 (centres undefined),0,0,0,0,38
O=[N+]([O-])c1ccc2[nH]cc(S(=O)(=O)N3CCN(c4cccc(Cl)c4)CC3)c2c1,99.5,0,90.3,0,0
COC(CC1OC1C(O)COCc1ccccc1)OC (centres undefined),0,-,0,-,-
Cc1cccc(/C=C/C(=O)c2cc(Br)ccc(=O)c2O)c1,99,0,99,0,0
SMILES,RN4220 kill,VHR inh abs,ugtP null kill,PrPC TRFRET,PfHsp40 yeast
COc1ccc(-c2c(C)oc3ccc(C)cc23)cc1,0,0,84,0,0
CSc1ccccc1C(=O)NCCCn1ccnc1,0,53.9,0,0,0
O=C(Nc1cccnc1)c1ccc2ccccc2c1O,0,0,0,0,173
Cc1ccc(-c2cc3ccccc3nc2N2CCCC2)cc1,0,0,89.4,0,0
O=C(O)c1ccc(CN2C(=O)c3cccc4c([N+](=O)[O-])ccc(c34)C2=O)cc1,0,0,97,-,0
CC(=O)C(C(=N)N1CCN(C(c2ccccc2)c2ccccc2)CC1)=C(C)O,0,-,0,-,-
C=CCN(c1ccccc1)S(=O)(=O)c1cccc(C(=O)NNC(=O)c2ccccc2O)c1,0,-,0,0,92.4
COc1ccc(CCNC(=O)CC(C)=NNC(=O)Cc2cccc3ccccc23)cc1OC,0,-,0,-,-
Cc1cccnc1Nc1nc(-c2ccccc2)cs1,0,0,0,0,0
